Screens deposited in PubChem by National Center for Advancing Translational Sciences (NCATS).
An excerpt weighted towards active compounds, which were near 12% of everything screened.
Lassa entry inh: inhibitors of Lassa virus binding or cell entry; Potency, µM (top dose mostly 37.9 µM), for inactives: top-dose activity change, negative = inhibition, usual class: inhibitors; Lassa virus pseudotype entry inhibition, cell reporter; 1.2% of 300,000 active; calls by dose curve; tested in HEK293 cells; note: potency is the fitted concentration of half-maximal effect; % is set by controls: 0 for no effect and ±100 for the full control effect; nearly all actives have a fitted effect of over 50% in size
Shiga toxin inh: Shiga toxin inhibition. inhibition, % at 38.7 µM. 9.2% of 290,000 active. Vero cells, Shiga toxin protein synthesis inhibition reporter; in the data active = inhibition mostly above about 28%, no sharp cut-off; inactive = mostly below about 43%; note: 0% is about no effect
MARV entry inh: inhibitors of Marburg virus binding or cell entry; 1.8% of 300,000 active; Potency, µM (top dose mostly 37.8 µM), for the others: top-dose activity change, negative = inhibition, hits mostly inhibitors; Marburg virus pseudotyped entry inhibition, cell reporter; AID 540276; calls by dose curve; tested in HEK293 cells; note: potency is the fitted concentration of half-maximal effect; % is set by controls: 0 for no effect and ±100 for the full control effect
Cycloheximide cs: affects cycloheximide protein synthesis inhibition readout, counter-screen; AID 2314; 12% of 300,000 active; max response, %; cell reporter, cycloheximide protein synthesis inhibition counterscreen; in the data active = max response mostly above about 13%, no sharp cut-off; inactive = mostly below about 14%; note: read at 38.3 µM for the half of the compounds with a filed dose; 0% is about no effect
Active calls of the source: *; u = inconclusive; x = no result given; [ ] = another dose, or the depositor's remark.

SMILES	Lassa entry inh	Shiga toxin inh	MARV entry inh	Cycloheximide cs
Cc1c(/C(O)=C2/C(=O)C(=O)N(Cc3cccnc3)C2c2cccs2)cnn1-c1ccccc1 (stereo not given)	27%	168*	23%	52*
CC1=C(C)CS(=O)N(c2ccc(S(N)(=O)=O)cc2)C1 (stereo not given)	u	40	1%	-3
CCN(CC(=O)Nc1ccc(C(=O)OC)cc1)C1CCCCC1	-1%[46.1 µM]	9	u	2
CC(=O)Nc1cccc(C(=O)/C=C/c2ccc(N(C)C)cc2)c1	-10%	76*	4%	42*
Cn1cccc1/C=N/NC(=O)c1cccc(OC(F)(F)C(F)F)c1	-1%	63*	23%	30*
CCN(CC)C(=O)CSC1=C(C#N)[C@H](c2ccco2)C(C(=O)OCCOC)=C(C)N1	x	x	9%	x
CCc1onc(C)c1C(=O)Nc1ccc2c(c1)OCO2	x	-7	x	-4
Cc1ccc(CNC(=O)CN2CCCN(Cc3ccc(F)cc3)S2(=O)=O)cc1	11µM*	x	x	x
CCc1ccc(OC(=O)Nc2ccccc2)cc1	0%[46.1 µM]	13	20%[46.1 µM]	13*
COc1ccccc1NC(=O)Cn1nc(-c2ccc(Cl)cc2)c2ccccc2c1=O	1%	-4	-27%[46.1 µM]	16*
CCOc1cc(C(=O)N(C)CC(=O)Nc2cccc(F)c2)ccc1OCC(=O)N1CCOCC1	1%	x	11%	x
Cc1cc(C)n2nc(SCC(=O)c3ccccc3)nc2n1	2%	33	u	14*
COCCCn1nnnc1SCC(=O)Nc1nc(C)c(C)s1	21%	-14	-3%	18*
Cc1ccc(C)c(NC(=O)Cc2nc(CNCC(C)C)cs2)c1	0%	-6	7.9µM*	-4
N#Cc1c(/N=C/c2ccc(Br)s2)sc2c1CCC2	18%	15*	u	25
O=C(CCCc1ccccc1)NCCc1ccc(F)cc1	8%	92*	u	29*
COc1ccc(N2CCN(C(=O)c3ccc(-c4ccccc4)cc3)CC2)cc1	x	18	x	9
O=C(NNC(=O)c1ccccc1Br)c1ccc2nc[nH]c2c1	x	2	x	6
Fc1cccc(CSc2ccc(-c3ccc4c(c3)OCO4)nn2)c1	u	11	-19%	11
Cc1cc(C)nc(NC(=O)CSc2nc3ccccc3s2)n1	u	83*	-25%	33*
O=S(=O)(c1ccc(Cl)cc1)N1CCN(C2CCCCCC2)CC1	u	4	-1%	-5
O=C1C=C(Nc2ccccc2)CC(c2ccccc2)C1 (stereo not given)	-26%	22	-2%[46.1 µM]	3
CCCC(=O)Nc1ccc2c(c1)nc(CCN1CCCCC1)n2C	u	-10	2%[46.1 µM]	-1
CCCC[N+](CC#Cc1ccccc1)(CCCC)CCCS(=O)(=O)[O-]	4%	3	4%	1
CC(Oc1ccc(Cl)cc1Cl)C(=O)Nc1ccc(N2CCN(C)CC2)cc1 (stereo not given)	u	-12	12µM*	-2
SMILES	Lassa entry inh	Shiga toxin inh	MARV entry inh	Cycloheximide cs
O=c1c2ccccc2oc2cc(NCCCn3ccnc3)ccc12	x	24*	x	24*
COc1ccc(C(=O)COC(=O)CCNS(=O)(=O)c2ccccc2)cc1Br	4%	-33	-14%	-1
Cc1ccc(C)c(OCCC(=O)OCC(=O)NCCc2ccc(S(N)(=O)=O)cc2)c1	-1%	x	-1%	x
Cn1c(SSc2ccc(-c3cccnc3)n2C)ccc1-c1cccnc1	u	x	13µM*	x
COc1ccc(NC(=O)CN2CCC(C)CC2)cc1	40%[14.3 µM]	30*	30%	16*
CCn1c(=N)n(CCOc2ccc(Br)cc2)c2ccccc21	-31%[46.1 µM]	x	x	x
CCOc1c2ccc(C(=O)NCCc3cccs3)cc2nn1CC	x	89*	x	48*
CC1CCN(c2nnc(-c3cccs3)c3ccccc23)CC1	x	60	0%	16*
O=C(COC(=O)c1cccc(-n2cnnn2)c1)c1ccccc1	15%[46.1 µM]	31*	u	20*
COc1cc(Cl)c(C)cc1NC(=O)COc1ccc(C)nc1[N+](=O)[O-]	u	x	21%	x
O=C(c1cnn(-c2ccccc2)c1)c1cc(Br)ccc1O	7%	x	u	x
COc1ccc(C(=O)Nc2ccccc2C(=O)O)cc1NC(=O)C(c1ccccc1)c1ccccc1	x	-5	x	-2
Cn1c(O)c(N=NC(=O)CNC(=O)c2cccnc2)c2ccccc21	-1%[46.1 µM]	-1	3%[46.1 µM]	-3
COc1ccc(NC(=O)C2CCN(Cc3cnn(-c4ccccc4)c3-n3cccc3)CC2)cc1OC	-4%	49*	u	34*
Cn1nnnc1SCc1nnc(-c2ccccc2Br)o1	10%	86*	u	33*
O=C(Nc1ccc(Cl)cc1)N1CC2CC(C1)c1cccc(=O)n1C2 (stereo not given)	4%	33	u	28*
CCOc1ccc(/C=N/n2c(-c3ccccc3)n[nH]c2=S)cc1	x	-3	x	3
COc1ccc(Cl)cc1NC(=S)NNC(=O)c1cccnc1	19%	-8	0%[46.1 µM]	-1
O=Cc1cccn1-c1ccc(O)cc1	3%	-9	-1%[46.1 µM]	-4
Cc1cccc(NC(=O)Nc2cc(C)on2)c1	12%	71*	-32%[46.1 µM]	39*
Fc1cccc(NC(=S)Nc2cccc3ccccc23)c1	-11%[46.1 µM]	-21	-7%[46.1 µM]	-2
O=C1Cc2cc(S(=O)(=O)N3CCCCC3)cc3c2N1CCC3	-5%[46.1 µM]	x	x	x
CC(C)(C)C(=O)Nc1ccc2nc(SCc3ccccc3)sc2c1	3%[46.1 µM]	x	17%[46.1 µM]	x
COC(=O)C1=C(C(=O)OC)[C@@H]2N(C)c3ccccc3[C@@]23C[C@@H](CO)N(C(=O)NCCBr)C3=N1	x	-12	x	-3
CCOC(=O)c1c(C)c(C(=O)Nc2ccc3c(c2)OCCO3)c(C)n1CC	u	38	-13%	14
SMILES	Lassa entry inh	Shiga toxin inh	MARV entry inh	Cycloheximide cs
Nc1ccc2nc(SCc3ccccc3F)sc2c1	17%	87*	u	71*
CCN(CC)S(=O)(=O)c1ccc(=O)[nH]c1	x	14	x	5
Cc1ccc(NC(=O)c2ccc(CSc3nccc(C)n3)cc2)cc1	u	18	u	12
Cc1c(/C(O)=C2/C(=O)C(=O)N(Cc3cccnc3)C2c2ccccn2)cnn1-c1ccccc1 (stereo not given)	-13%	64	u	34*
S=C1Nc2ccccc2Sc2ccc(Cl)cc21	24%	1	3%	-2
NC(=O)c1ccc(NC(=O)C2COc3ccccc3O2)cc1 (stereo not given)	x	-2	x	-2
CC(=O)NCCc1csc(-c2ccccc2)n1	u	39	0%	16*
